Binding signal data for 17 sequences are collected here from PMC11006913.

Substitutions are numbered along the chain they refer to.

Assay in all cases: PBM; 200 nM protein, PBS
Conditions in all cases: dsDNA, one strand shown

The target in assay [1] is CRX (Homo sapiens, UniProt O43186 26-111).
In assay [2] the target is CRX (Homo sapiens, UniProt O43186 26-111, E42D).
The target of assay [3] is CRX (Homo sapiens, UniProt O43186 26-111, R41L).
For assay [4], the target named is HOXB6 (Homo sapiens, UniProt P17509 132-218).
Assay [5] deals with T1, NKX2-4 (Homo sapiens, UniProt Q9H2Z4 175-261, P217L).
T1 sequence: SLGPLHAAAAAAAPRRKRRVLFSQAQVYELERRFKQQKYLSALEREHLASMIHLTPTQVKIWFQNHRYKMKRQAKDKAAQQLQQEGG

Assay [6] addresses T2, NKX2-4 (Homo sapiens, UniProt Q9H2Z4 175-261, T231S).
T2 sequence: T1 sequence with L43P, T57S

Assay [7] addresses T3, NKX2-4 (Homo sapiens, UniProt Q9H2Z4 175-261).
T3 sequence: T1 sequence with L43P

In assay [8] the target is T4, NKX2-4 (Homo sapiens, UniProt Q9H2Z4 175-261, R246Q).
T4 sequence: T1 sequence with L43P, R72Q

Assay [9] addresses T5, NKX2-6 (Homo sapiens, UniProt A6NCS4 118-204, R150C).
T5 sequence: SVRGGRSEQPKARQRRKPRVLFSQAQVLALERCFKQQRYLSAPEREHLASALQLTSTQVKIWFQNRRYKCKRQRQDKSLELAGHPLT

Assay [10] deals with HOXB6 (Homo sapiens, UniProt P17509 132-218, K202E).
Assay [11] has as its target HOXC10 (Homo sapiens, UniProt Q9NYD6 254-340).
Assay [12] has as its target HOXC10 (Homo sapiens, UniProt Q9NYD6 254-340, K271E).
For assay [13], the target named is PRRX1 (Homo sapiens, UniProt P54821 80-166, F113S).
Assay [14] deals with PRRX1 (Homo sapiens, UniProt P54821 80-166).
Assay [15] has as its target HOXA2 (Homo sapiens, UniProt O43364 129-215, R185T).
Assay [16] has as its target HOXA2 (Homo sapiens, UniProt O43364 129-215, R185K).
The target in assay [17] is HOXA2 (Homo sapiens, UniProt O43364 129-215, Y150S).
Assay [18] has as its target HOXA2 (Homo sapiens, UniProt O43364 129-215).

CRX (Homo sapiens, UniProt O43186 26-111, R41L), sequence (O43186 26-111 R41L): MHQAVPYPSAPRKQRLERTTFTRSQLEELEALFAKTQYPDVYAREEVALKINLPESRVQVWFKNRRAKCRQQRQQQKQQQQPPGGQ
CRX (Homo sapiens, UniProt O43186 26-111), sequence (O43186 26-111): as the sequence (O43186 26-111 R41L) above, with L16R counted along it
CRX (Homo sapiens, UniProt O43186 26-111, E42D), sequence (O43186 26-111 E42D): as the sequence (O43186 26-111 R41L) above, with L16R, E17D counted along it
HOXB6 (Homo sapiens, UniProt P17509 132-218), sequence (P17509 132-218): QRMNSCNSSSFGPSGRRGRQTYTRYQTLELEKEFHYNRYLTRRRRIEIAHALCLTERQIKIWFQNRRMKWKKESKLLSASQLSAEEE
HOXC10 (Homo sapiens, UniProt Q9NYD6 254-340, K271E), sequence (Q9NYD6 254-340 K271E): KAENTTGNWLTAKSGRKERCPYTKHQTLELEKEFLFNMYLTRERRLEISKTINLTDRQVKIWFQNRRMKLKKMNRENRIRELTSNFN
HOXA2 (Homo sapiens, UniProt O43364 129-215, R185K), sequence (O43364 129-215 R185K): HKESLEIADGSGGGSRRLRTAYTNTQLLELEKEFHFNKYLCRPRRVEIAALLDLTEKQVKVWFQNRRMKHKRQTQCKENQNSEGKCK
HOXB6 (Homo sapiens, UniProt P17509 132-218, K202E), sequence (P17509 132-218 K202E): as the sequence (P17509 132-218) above, with K71E counted along it
HOXC10 (Homo sapiens, UniProt Q9NYD6 254-340), sequence (Q9NYD6 254-340): as the sequence (Q9NYD6 254-340 K271E) above, with E18K counted along it
HOXA2 (Homo sapiens, UniProt O43364 129-215, Y150S), sequence (O43364 129-215 Y150S): as the sequence (O43364 129-215 R185K) above, with Y22S, K57R counted along it
HOXA2 (Homo sapiens, UniProt O43364 129-215), sequence (O43364 129-215): as the sequence (O43364 129-215 R185K) above, with K57R counted along it
PRRX1 (Homo sapiens, UniProt P54821 80-166, F113S), sequence (P54821 80-166 F113S): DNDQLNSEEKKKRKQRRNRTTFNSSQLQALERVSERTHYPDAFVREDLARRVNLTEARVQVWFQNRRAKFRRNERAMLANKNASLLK
PRRX1 (Homo sapiens, UniProt P54821 80-166), sequence (P54821 80-166): as the sequence (P54821 80-166 F113S) above, with S34F counted along it
HOXA2 (Homo sapiens, UniProt O43364 129-215, R185T), sequence (O43364 129-215 R185T): as the sequence (O43364 129-215 R185K) above, with K57T counted along it

For the sequence ATAATATC, the binding signal in assay [1] was 11.2 upbm affinity estimate (log intensity, higher = more binding, comparable within an allelic series); in [2], 10.9 upbm affinity estimate (log intensity, higher = more binding, comparable within an allelic series); in assay [3], 10.8 upbm affinity estimate (log intensity, higher = more binding, comparable within an allelic series); in assay [4] it was 10.8 upbm affinity estimate (log intensity, higher = more binding, comparable within an allelic series).

As to GAAATCCA, the binding signal in assay [1] is 10.7 upbm affinity estimate (log intensity, higher = more binding, comparable within an allelic series); in assay [2], 10.4 upbm affinity estimate (log intensity, higher = more binding, comparable within an allelic series); in assay [3], 10.6 upbm affinity estimate (log intensity, higher = more binding, comparable within an allelic series).

ACCCAGTG: the binding signal in assay [1] is 8.01 upbm affinity estimate (log intensity, higher = more binding, comparable within an allelic series); in assay [2], 8.16 upbm affinity estimate (log intensity, higher = more binding, comparable within an allelic series); in assay [3] it was 8.13 upbm affinity estimate (log intensity, higher = more binding, comparable within an allelic series).

As to CAGGTGCG, the binding signal in assay [1] was 8.4 upbm affinity estimate (log intensity, higher = more binding, comparable within an allelic series); in assay [2] it was 8.3 upbm affinity estimate (log intensity, higher = more binding, comparable within an allelic series); in [3], 8.29 upbm affinity estimate (log intensity, higher = more binding, comparable within an allelic series).

For GCTATAGC, the binding signal was 9.92 upbm affinity estimate (log intensity, higher = more binding, comparable within an allelic series) in [5]; 9.98 upbm affinity estimate (log intensity, higher = more binding, comparable within an allelic series) in assay [6]; 9.84 upbm affinity estimate (log intensity, higher = more binding, comparable within an allelic series) in assay [7]; 9.91 upbm affinity estimate (log intensity, higher = more binding, comparable within an allelic series) in [8].

As for CAAGTGCA, the binding signal in assay [5] is 12.1 upbm affinity estimate (log intensity, higher = more binding, comparable within an allelic series); in [6] it was 12.5 upbm affinity estimate (log intensity, higher = more binding, comparable within an allelic series); in assay [7], 12 upbm affinity estimate (log intensity, higher = more binding, comparable within an allelic series); in assay [9] it was 11.4 upbm affinity estimate (log intensity, higher = more binding, comparable within an allelic series); in assay [8], 12.7 upbm affinity estimate (log intensity, higher = more binding, comparable within an allelic series).

Take CCAGGCTC: the binding signal was 9.76 upbm affinity estimate (log intensity, higher = more binding, comparable within an allelic series) in assay [5]; 9.75 upbm affinity estimate (log intensity, higher = more binding, comparable within an allelic series) in assay [6]; 9.7 upbm affinity estimate (log intensity, higher = more binding, comparable within an allelic series) in assay [7]; 9.08 upbm affinity estimate (log intensity, higher = more binding, comparable within an allelic series) in [10]; 9.86 upbm affinity estimate (log intensity, higher = more binding, comparable within an allelic series) in assay [8]; 9.18 upbm affinity estimate (log intensity, higher = more binding, comparable within an allelic series) in assay [4].

Take ACCCTTAC: the binding signal in assay [5] was 11.5 upbm affinity estimate (log intensity, higher = more binding, comparable within an allelic series); in [6], 11.7 upbm affinity estimate (log intensity, higher = more binding, comparable within an allelic series); in assay [7] it was 11.4 upbm affinity estimate (log intensity, higher = more binding, comparable within an allelic series).

As for CGTCGGGC, the binding signal is 9.35 upbm affinity estimate (log intensity, higher = more binding, comparable within an allelic series) in assay [5]; 9.21 upbm affinity estimate (log intensity, higher = more binding, comparable within an allelic series) in assay [6]; 10 upbm affinity estimate (log intensity, higher = more binding, comparable within an allelic series) in [11]; 9.36 upbm affinity estimate (log intensity, higher = more binding, comparable within an allelic series) in [7]; 10.1 upbm affinity estimate (log intensity, higher = more binding, comparable within an allelic series) in assay [12]; 9.37 upbm affinity estimate (log intensity, higher = more binding, comparable within an allelic series) in assay [8].

As for CCCGCCTC, the binding signal is 9.39 upbm affinity estimate (log intensity, higher = more binding, comparable within an allelic series) in assay [5]; 9.25 upbm affinity estimate (log intensity, higher = more binding, comparable within an allelic series) in assay [6]; 9.33 upbm affinity estimate (log intensity, higher = more binding, comparable within an allelic series) in assay [13]; 9.39 upbm affinity estimate (log intensity, higher = more binding, comparable within an allelic series) in assay [7]; 9.31 upbm affinity estimate (log intensity, higher = more binding, comparable within an allelic series) in assay [8]; 8.99 upbm affinity estimate (log intensity, higher = more binding, comparable within an allelic series) in assay [14].

For CGGCGTTA, the binding signal was 9.81 upbm affinity estimate (log intensity, higher = more binding, comparable within an allelic series) in assay [5]; 9.61 upbm affinity estimate (log intensity, higher = more binding, comparable within an allelic series) in assay [6]; 9.82 upbm affinity estimate (log intensity, higher = more binding, comparable within an allelic series) in assay [7]; 9.89 upbm affinity estimate (log intensity, higher = more binding, comparable within an allelic series) in assay [8].

Consider GCGTGCCC, for which the binding signal in [5] was 9.72 upbm affinity estimate (log intensity, higher = more binding, comparable within an allelic series); in assay [6], 9.7 upbm affinity estimate (log intensity, higher = more binding, comparable within an allelic series); in assay [7], 9.77 upbm affinity estimate (log intensity, higher = more binding, comparable within an allelic series); in assay [15], 7.23 upbm affinity estimate (log intensity, higher = more binding, comparable within an allelic series); in [16], 10.3 upbm affinity estimate (log intensity, higher = more binding, comparable within an allelic series); in [8], 9.73 upbm affinity estimate (log intensity, higher = more binding, comparable within an allelic series). The binding signal in assay [17] is 10.3 upbm affinity estimate (log intensity, higher = more binding, comparable within an allelic series); in assay [18], 7.4 upbm affinity estimate (log intensity, higher = more binding, comparable within an allelic series).

For the sequence CTTGAGGA, the binding signal in [5] is 11.9 upbm affinity estimate (log intensity, higher = more binding, comparable within an allelic series); in assay [6] it was 12.3 upbm affinity estimate (log intensity, higher = more binding, comparable within an allelic series); in [7], 11.8 upbm affinity estimate (log intensity, higher = more binding, comparable within an allelic series); in [8], 12.2 upbm affinity estimate (log intensity, higher = more binding, comparable within an allelic series).

For ACTCCTCG, the binding signal was 11.6 upbm affinity estimate (log intensity, higher = more binding, comparable within an allelic series) in assay [5]; 11.8 upbm affinity estimate (log intensity, higher = more binding, comparable within an allelic series) in [6]; 11.5 upbm affinity estimate (log intensity, higher = more binding, comparable within an allelic series) in [7].

In the case of GTGGCCAC, the binding signal in assay [5] is 10.2 upbm affinity estimate (log intensity, higher = more binding, comparable within an allelic series); in [6], 10.2 upbm affinity estimate (log intensity, higher = more binding, comparable within an allelic series); in assay [7], 10.2 upbm affinity estimate (log intensity, higher = more binding, comparable within an allelic series); in [8], 10.3 upbm affinity estimate (log intensity, higher = more binding, comparable within an allelic series).

On to ATGAGTAC, for which the binding signal in [5] was 12.4 upbm affinity estimate (log intensity, higher = more binding, comparable within an allelic series); in assay [6], 12.8 upbm affinity estimate (log intensity, higher = more binding, comparable within an allelic series); in assay [7], 12.3 upbm affinity estimate (log intensity, higher = more binding, comparable within an allelic series); in [8], 12.7 upbm affinity estimate (log intensity, higher = more binding, comparable within an allelic series).

Turning to GGTCCTCA, the binding signal was 11.5 upbm affinity estimate (log intensity, higher = more binding, comparable within an allelic series) in assay [5]; 11.9 upbm affinity estimate (log intensity, higher = more binding, comparable within an allelic series) in assay [6]; 11.5 upbm affinity estimate (log intensity, higher = more binding, comparable within an allelic series) in [7].
